The nature of assay [1]: binders of probe aFSTL3 on microarray, primary screen, stem cell growth factor project, biochemical, small-molecule microarray, fluorescence 635/667 (AID 1064).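 Further: measures binding of the biotinylated anti-FSTL3 antibody to printed compounds.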 The note with it: higher = more signal.
A short description of assay [2]: binders from COS7 lysate, DM2A8 probe, primary screen, torsin A project, cell lysate, small-molecule microarray, fluorescence 635/667 (AID 1065). The note with it: higher = more signal, COS7 lysate expressing mutant human TOR1A.
A short description of assay [3]: binders of probe aFGF2 on microarray, primary screen, stem cell growth factor project, biochemical, small-molecule microarray, fluorescence 635/667 (AID 1067).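 Further: measures binding of biotinylated aFGF2 protein to printed compounds on slides; z-score merges feature fluorescence and signal-to-noise across triplicate slides.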 The following applies: higher = more signal.
A short description of assay [4]: binders of probe aFGF10 on microarray, primary screen, stem cell growth factor project, biochemical, small-molecule microarray, fluorescence 635/667 (AID 1071).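 Further: score merges 667 nm spot intensity and signal to noise from triplicate slides.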 The following applies: higher = more signal.
In assay [5] the target is Neurogenic locus notch homolog protein 2 (Homo sapiens) (UniProt Q04721). In words: Notch2 binders on small-molecule microarrays, primary screen, biochemical, small-molecule microarray, 635 nm fluorescence, stem cell growth factors (AID 1073). The note with it: Notch2 binding, higher = more signal.
For assay [6], the target named is Pro-neuregulin-1, membrane-bound isoform (Homo sapiens) (UniProt Q02297). As to the kind of experiment: NRG1 binders on small-molecule microarrays, primary screen, psychiatric disease protein project, biochemical, small-molecule microarray, fluorescence 635/667 (AID 1075).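 Further: score combines 667 nm spot fluorescence with signal to noise.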 The note with it: NRG1 binding, 635 nm fluorescence, higher = more signal.
Pro-neuregulin-1, membrane-bound isoform (Homo sapiens), sequence (Q02297 whole entry, looked up, the tested form may be a part, canonical isoform): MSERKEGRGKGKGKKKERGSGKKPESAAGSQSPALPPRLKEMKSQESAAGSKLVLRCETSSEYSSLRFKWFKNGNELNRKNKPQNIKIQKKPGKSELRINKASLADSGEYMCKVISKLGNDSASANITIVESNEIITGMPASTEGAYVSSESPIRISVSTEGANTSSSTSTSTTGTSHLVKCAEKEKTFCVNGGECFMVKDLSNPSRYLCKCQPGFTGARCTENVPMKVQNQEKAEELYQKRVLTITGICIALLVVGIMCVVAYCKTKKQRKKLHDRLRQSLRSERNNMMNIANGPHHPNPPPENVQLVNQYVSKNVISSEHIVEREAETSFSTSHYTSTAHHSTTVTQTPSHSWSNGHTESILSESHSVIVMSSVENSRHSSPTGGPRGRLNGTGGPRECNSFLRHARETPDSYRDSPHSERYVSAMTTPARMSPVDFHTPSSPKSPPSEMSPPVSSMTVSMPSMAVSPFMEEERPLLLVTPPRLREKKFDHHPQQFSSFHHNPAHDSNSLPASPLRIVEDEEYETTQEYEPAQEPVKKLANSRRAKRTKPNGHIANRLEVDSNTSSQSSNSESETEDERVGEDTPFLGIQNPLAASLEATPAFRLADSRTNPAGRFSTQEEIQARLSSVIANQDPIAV
In assay [7] the test system is Neuregulin-1 EGF-like domain. In words: binders of neuregulin-1 EGF-like domain, primary screen, biochemical, small-molecule microarray, 635 nm fluorescence (AID 1081).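 Further: binding of the protein to compounds printed on small-molecule microarray slides.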 The following applies: small-molecule microarray binding, higher = more signal.
The nature of assay [8]: FRG1 promoter luciferase signal modulators, primary screen, FRG1 inhibition for FSHD, cell-based, C2C12 myotubes, firefly/Renilla luciferase, luminescence (AID 1084). The note with it: higher = more signal, called active from +8 up or from −8 down.
The nature of assay [9]: binders of probe aFST on microarray, primary screen, stem cell growth factor project, biochemical, small-molecule microarray, fluorescence 635/667 (AID 1086).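 Further: score merges 667 nm fluorescence with signal-to-noise of each printed compound spot.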 The note with it: higher = more signal.
Assay [10] in a line: binders of probe aHhip on microarray, primary screen, stem cell growth factor project, biochemical, small-molecule microarray, fluorescence 635/667 (AID 1087).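 Further: score merges spot fluorescence at 667nm with spot signal to noise ratio.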 The note with it: higher = more signal.
For assay [11], the system named is PRMT1 (protein arginine N-methyltransferase 1). In words: PRMT1 binders on small-molecule microarrays, primary screen, biochemical, small-molecule microarray, 635 nm fluorescence (AID 1088).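 Further: binding of Prmt1 protein to compounds spotted on small-molecule microarray slides.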 The note with it: small-molecule microarray binding, higher = more signal.
A short description of assay [12]: yeast growth modulation, basal conditions, primary screen, YJM789 clinical isolate, OD600, 24 h (AID 1089).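 Further: growth of clinical yeast isolate S. cerevisiae YJM 789 seeded 1000 cells per well; test concentration not given here.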 The note with it: S. cerevisiae YJM789 growth, higher = more signal, called active from +8 up or from −8 down.
Assay [13] is described as follows: fission yeast growth modulation, primary screen, strain 972, OD600, 24 h, no modulator (AID 1090).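 Further: basal condition with compound alone and no growth modifier present; test concentration not given here.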 The note with it: S. pombe 972 growth, higher = more signal, called active from +8 up or from −8 down.
Assay [14] is described as follows: S. cerevisiae growth modulation with rapamycin, primary screen, strain BY4716, OD600, 96 h (AID 1091). Further: test concentration not given here. The following applies: higher = more signal, called active from +8 up or from −8 down.
Assay [15] deals with Torsin-1A-interacting protein 2 (Homo sapiens) (UniProt Q8NFQ8). As to the kind of experiment: LULL1 binders on small-molecule microarray, primary screen, cell lysate, human LULL1 lysate, 635/667 nm fluorescence (AID 1092).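 Further: probe is lysate of COS7 cells overexpressing human LULL1; score merges per-feature 667 nm fluorescence with signal-to-noise.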 The note with it: hLULL1 lysate binding, 635 nm fluorescence, higher = more signal.
Torsin-1A-interacting protein 2 (Homo sapiens), sequence (Q8NFQ8 whole entry, looked up): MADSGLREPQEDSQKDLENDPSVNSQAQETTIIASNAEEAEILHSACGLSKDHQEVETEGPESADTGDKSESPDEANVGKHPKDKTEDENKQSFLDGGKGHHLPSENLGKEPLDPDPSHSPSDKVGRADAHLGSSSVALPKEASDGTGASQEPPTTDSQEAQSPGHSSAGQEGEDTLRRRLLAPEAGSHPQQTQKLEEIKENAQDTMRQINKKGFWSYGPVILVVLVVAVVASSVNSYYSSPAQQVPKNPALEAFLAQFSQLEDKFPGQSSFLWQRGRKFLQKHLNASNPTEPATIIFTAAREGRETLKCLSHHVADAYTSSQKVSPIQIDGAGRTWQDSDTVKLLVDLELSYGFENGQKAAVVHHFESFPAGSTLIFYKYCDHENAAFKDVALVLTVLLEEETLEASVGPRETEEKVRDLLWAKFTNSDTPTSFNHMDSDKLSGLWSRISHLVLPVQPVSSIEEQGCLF
Assay [16] in a line: E. coli growth modulation, two-sided OD650, primary screen, E. coli filamentation project, strain DRC41, 24 h (AID 1093).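 Further: MC1000 strain lacking acrAB efflux and sulA so SOS filamentation is blocked; test concentration not given here.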 The note with it: OD650, 24 h, higher = more signal, called active from +8 up or from −8 down.
Assay [17] in a line: small-molecule microarray binders of probe aLefty2, primary screen, biochemical, biotinylated probe, 635/667 nm fluorescence (AID 1094).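 Further: score merges spot fluorescence near 667 nm with spot signal-to-noise ratio.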 The following applies: higher = more signal.
Assay [18] relates to Noggin (protein binding on small-molecule microarray). In words: Noggin binders on small-molecule microarray, primary screen, biochemical, 635/667 nm fluorescence (AID 1095).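 Further: score merges 667 nm feature fluorescence with signal to noise over triplicate slides.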 The note with it: 635 nm fluorescence, higher = more signal.
Assay [19] has as its target Neurogenic locus notch homolog protein 3 (Homo sapiens) (UniProt Q9UM47). In words: NOTCH3 binders on small-molecule microarray, primary screen, biochemical, 635/667 nm fluorescence (AID 1096). The following applies: NOTCH3 binding, 635 nm fluorescence, higher = more signal.
Assay [20] in a line: small-molecule microarray binders of probe aEGFR, primary screen, biochemical, biotinylated probe, 635/667 nm fluorescence (AID 1097).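 Further: probe is a biotinylated anti-EGFR antibody binding compounds printed on slides; score combines fluorescence near 667 nm and signal to noise of each spot.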 The note with it: higher = more signal.

The structures appear in SMILES notation. Calls of active or inactive are those of the source.

Neurogenic locus notch homolog protein 3 (Homo sapiens), sequence (Q9UM47 whole entry, looked up): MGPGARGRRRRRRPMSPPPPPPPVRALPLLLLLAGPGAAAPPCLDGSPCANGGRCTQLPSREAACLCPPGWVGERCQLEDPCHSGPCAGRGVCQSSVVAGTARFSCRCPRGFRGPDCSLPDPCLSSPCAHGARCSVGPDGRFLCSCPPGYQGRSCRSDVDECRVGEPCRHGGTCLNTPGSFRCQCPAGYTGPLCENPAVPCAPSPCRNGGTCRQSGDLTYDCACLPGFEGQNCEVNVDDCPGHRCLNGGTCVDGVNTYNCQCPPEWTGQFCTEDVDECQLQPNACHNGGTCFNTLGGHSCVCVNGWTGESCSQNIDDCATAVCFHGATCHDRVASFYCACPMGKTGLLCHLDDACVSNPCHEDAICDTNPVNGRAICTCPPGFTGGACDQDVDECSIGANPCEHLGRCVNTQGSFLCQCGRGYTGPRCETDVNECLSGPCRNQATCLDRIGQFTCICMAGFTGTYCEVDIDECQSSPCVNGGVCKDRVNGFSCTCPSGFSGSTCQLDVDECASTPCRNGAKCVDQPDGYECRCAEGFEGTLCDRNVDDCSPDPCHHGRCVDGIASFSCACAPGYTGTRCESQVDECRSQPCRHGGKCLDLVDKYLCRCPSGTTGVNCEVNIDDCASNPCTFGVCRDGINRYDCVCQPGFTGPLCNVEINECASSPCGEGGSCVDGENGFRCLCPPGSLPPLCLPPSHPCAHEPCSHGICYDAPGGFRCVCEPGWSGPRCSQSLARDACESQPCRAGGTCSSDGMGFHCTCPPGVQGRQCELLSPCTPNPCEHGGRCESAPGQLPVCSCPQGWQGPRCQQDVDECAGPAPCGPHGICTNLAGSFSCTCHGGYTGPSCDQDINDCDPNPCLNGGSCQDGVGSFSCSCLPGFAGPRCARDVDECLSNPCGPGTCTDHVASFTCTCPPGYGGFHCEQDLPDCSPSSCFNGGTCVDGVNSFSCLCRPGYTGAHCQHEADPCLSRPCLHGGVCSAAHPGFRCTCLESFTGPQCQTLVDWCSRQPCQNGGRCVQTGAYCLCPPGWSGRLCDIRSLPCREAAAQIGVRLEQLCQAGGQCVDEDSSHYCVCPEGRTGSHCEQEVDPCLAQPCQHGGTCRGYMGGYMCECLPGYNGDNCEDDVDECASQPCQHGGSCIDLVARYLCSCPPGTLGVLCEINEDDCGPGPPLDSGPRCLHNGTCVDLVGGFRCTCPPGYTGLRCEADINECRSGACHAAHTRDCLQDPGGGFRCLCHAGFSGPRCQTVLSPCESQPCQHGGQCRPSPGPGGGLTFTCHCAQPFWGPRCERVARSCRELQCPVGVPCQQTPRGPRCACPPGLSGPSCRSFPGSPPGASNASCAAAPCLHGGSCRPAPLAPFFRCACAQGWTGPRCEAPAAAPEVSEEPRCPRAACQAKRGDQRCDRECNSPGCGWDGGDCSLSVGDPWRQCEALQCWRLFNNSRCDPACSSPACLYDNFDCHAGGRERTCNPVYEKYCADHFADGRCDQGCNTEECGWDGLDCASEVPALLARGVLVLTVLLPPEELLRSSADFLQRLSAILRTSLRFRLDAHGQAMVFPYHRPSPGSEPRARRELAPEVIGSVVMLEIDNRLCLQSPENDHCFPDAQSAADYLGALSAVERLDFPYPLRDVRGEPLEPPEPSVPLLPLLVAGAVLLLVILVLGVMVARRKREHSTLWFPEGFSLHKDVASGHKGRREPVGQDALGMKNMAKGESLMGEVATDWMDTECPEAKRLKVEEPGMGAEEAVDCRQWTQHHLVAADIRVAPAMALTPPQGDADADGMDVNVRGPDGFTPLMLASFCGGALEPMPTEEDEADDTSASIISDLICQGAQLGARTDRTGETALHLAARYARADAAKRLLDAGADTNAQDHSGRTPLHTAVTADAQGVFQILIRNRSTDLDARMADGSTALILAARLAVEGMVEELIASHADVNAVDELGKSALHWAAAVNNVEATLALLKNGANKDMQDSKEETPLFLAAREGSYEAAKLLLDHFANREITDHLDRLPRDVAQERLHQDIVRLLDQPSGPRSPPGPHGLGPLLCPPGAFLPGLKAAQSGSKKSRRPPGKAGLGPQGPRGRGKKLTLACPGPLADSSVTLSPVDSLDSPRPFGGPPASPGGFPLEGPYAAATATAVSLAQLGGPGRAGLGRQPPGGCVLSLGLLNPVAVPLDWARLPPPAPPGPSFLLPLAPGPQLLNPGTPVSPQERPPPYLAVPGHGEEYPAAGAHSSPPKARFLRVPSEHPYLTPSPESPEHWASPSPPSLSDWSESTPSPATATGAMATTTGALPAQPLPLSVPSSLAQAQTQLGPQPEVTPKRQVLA

For `C=CC[C@]1(C(=O)N(C)C)N=C(c2ccc(OCCCO)cc2)O[C@H]1c1ccccc1`, the composite z-score in assay [1] is 0.334; in [2], 0.184; in assay [3] it was 0.229; in [4], 1.14; in assay [5] it was 0.353; in [6] it was 1.85. Also, the composite z-score in [7] was determined as 1.34; in assay [9] it was 0.463; in assay [10], 0.064; in [11] it was 1.43; in assay [15], 3.59; in [17], 0.0158. Also, the composite z-score in [18] is 0.364; in assay [19], 1.14; in [20] it was -0.0512. Moreover, the z-score is 2.28 (inactive) in [8]; -1.76 (inactive) in assay [12]; -3.16 (inactive) in assay [13]; -0.979 (inactive) in assay [14]; 0.896 (inactive) in [16].

In the case of `O=C(C=C(CC(O)c1cccc(Cl)c1)OCCF)OCCF` (stereo not given), the composite z-score was 0.876 in [1]; -0.824 in assay [2]; -0.154 in [3]; -0.694 in assay [4]; -1.02 in assay [5]; -0.0066 in [6]. For the same compound, the composite z-score was -0.19 in assay [7]; 0.0462 in assay [9]; 0.0596 in [10]; -1.87 in assay [11]; 0.0714 in assay [15]; -0.166 in [17]. Also, the figures for the composite z-score in assay [18], in assay [19] and in [20] were -1.22, -1.11 and -0.128, respectively. Moreover, the z-score in [8] is -4.54 (inactive); in [12] it was -2.44 (inactive); in assay [13], 0.291 (inactive); in assay [14] it was -0.582 (inactive); in [16], -0.106 (inactive).

For `CN(C)C(=O)[C@@]1(CCS(=O)(=O)c2ccccc2)N=C(c2ccc(OCCCO)cc2)O[C@H]1c1ccccc1CN=[N+]=[N-]`, the composite z-score is -0.323 in assay [1]; 0.124 in assay [2]; 0.226 in assay [3]; 0.972 in assay [4]; 1.33 in assay [5]; 1.63 in [6]. Moreover, the composite z-score was 1.27 in [7]; 0.889 in assay [9]; -0.236 in assay [10]; 1.54 in assay [11]; 3.79 in assay [15]; 0.0225 in assay [17]. The composite z-score in assay [18] was determined as 1.66; in assay [19] it was 1.12; in assay [20] it was 0.0316. The z-score in assay [8] is -1.56 (inactive); in assay [12], -1.54 (inactive); in assay [13] it was -0.346 (inactive); in assay [14], 0.0194 (inactive); in assay [16] it was 1.15 (inactive).

Consider `COCCOC(=O)N1C(=O)[C@@]2(c3cc(C#CC4(O)CCCCCC4)ccc31)[C@H](C(=O)N1CCc3cc(OC)c(OC)cc3C1)[C@H]1C(=O)O[C@H](c3ccccc3)[C@H](c3ccccc3)N1[C@@H]2c1ccccc1OCCO`, for which the composite z-score in [1] was -0.0526; in [2], 1.46; in [3], 0.119; in assay [4], 0.665; in assay [5], 1.15; in assay [6], 0.491. The composite z-score worked out at 1.22 in assay [7]; 1.08 in [9]; 0.623 in assay [10]; 1.54 in [11]; 1.39 in [15]; 0.226 in [17]. Further, the composite z-score in [18] came out at 1.29; in assay [19], 1.06; in assay [20] it was 0.295. The z-score in assay [8] was -0.165 (inactive); in assay [12], 2.29 (inactive); in assay [13], 1.05 (inactive); in assay [14], 3.98 (inactive); in assay [16], 1.36 (inactive).

Turning to `O=c1c2ccc(Br)cc2nc(-c2ccccc2)n1Cc1cccc(O)c1`, the composite z-score in [1] was 0.255; in [2], 2.81; in assay [3] it was -0.0774; in assay [4], 0.556; in [5] it was 0.701; in [6], 1.81. Moreover, the composite z-score in assay [7] was 1.12; in assay [9] it was 0.831; in assay [10] it was -0.181; in [11], 0.529; in assay [15], 1.86; in [17], -0.0614. The values for the composite z-score in assay [18], in [19] and in [20] were -0.0706, 0.343 and -0.0721, respectively. The z-score in assay [8] is 4.59 (inactive); in assay [12], -1.52 (inactive); in assay [13] it was -2.91 (inactive); in [14] it was -0.511 (inactive); in assay [16] it was 1.38 (inactive).

The values are drawn from PubChem BioAssay.
